Experimental data taken from PubChem BioAssay (Tox21).
Records with an inconclusive call do not appear. Activity calls are given as the source filed them. Unless noted, the call rests on the fitted dose curve; in most records, active means well fitted curve in the direction sought with a large enough effect in the repeat runs; inconclusive means weak or mixed curves; inactive means no such curve, though single readings can be large; an effect the other way counts as inactive or inconclusive.

Legend:
[1] = qHTS assay to identify small molecule agonists of the hypoxia (HIF-1) signaling pathway - cell viability counter screen (AID 1224844; calls by dose curve; further: nearly all actives have a fitted effect of over 50% in size)
In short: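 HRE-bla ME-180 cells in medium with 0.5% dialyzed FBS were preincubated 5 hrs at 37C, exposed to compounds for 17 hrs, then viability was read as CellTiter-Glo luminescence after 30 min at room temperature, in the reporter wells.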

[2] = qHTS assay to identify small molecule agonists of H2AX (AID 1224845; active means well fitted activation curve with a large enough effect in the signal ratio in the repeat runs, not every such curve was filed as active; the % refers to the signal ratio)
In short: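 Phospho-H2AX Ser139 measured by HTRF (ex 320 nm; em 665 and 620 nm) after 24 hr antibody incubation. Compounds, 15 concentrations, 0.76% DMSO, were applied to CHO-K1 cells for 3hr at 37C before lysis.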

[3] = qHTS assay to identify small molecule agonists of the hypoxia (HIF-1) signaling pathway (AID 1224846; active means well fitted activation curve with a large enough effect in the signal ratio in the repeat runs, not every such curve was filed as active; the % refers to the signal ratio)
In short: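 HRE-bla ME-180 cells (beta-lactamase reporter under hypoxia response element) were plated at 2,000 cells/well in medium with 0.5% dialyzed FBS, rested 5 hrs, then given compounds in DMSO for 17 hrs at 37C, 5% CO2. Reporter induction was read with CCF4-AM FRET substrate.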

[4] = qHTS assay to identify small molecule agonists of H2AX - cell viability counter screen (AID 1224847; calls by dose curve;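 further: wild-type CHO-K1 cells; top concentration of the series differs between compounds; nearly all actives have a fitted effect of over 30% in size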)
In short: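 For this counter screen, overnight-attached CHO-K1 cells received test compounds (15 concentrations, 0.76% DMSO final); 3 hr later at 37C, CellTiter-Glo reagent was added and luminescence recorded after 30 min at room temperature.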

[5] = qHTS RealTime-Glo MT Cell Viability Assay in HepG2 cells - 24 hour (AID 1224867); further: nearly all actives have a fitted effect of over 50% in size
In short: (§1)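 Viability was tracked continuously by NanoLuc luminescence from prosubstrate reduced by living HepG2 cells, at successive time points over 40 h of compound exposure. Cells with reagent were preincubated 5 h at 37 °C before compound addition.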

[6] = qHTS RealTime-Glo MT Cell Viability Assay in HEK293 cells - 32 hour (AID 1224868); further: top concentration of the series differs between compounds; nearly all actives have a fitted effect of over 50% in size
In short: (§2)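 Viability tracked continuously by luminescence as live cells reduce a prosubstrate for NanoLuc; HEK293 cells preincubated 5 h, compound-treated at 37 C, and read at 0, 8, 16, 24, 32 and 40 h.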

[7] = A CellTox Green Cytotoxicity Assay to monitor cytotoxicity in HEK293 cells - 0 hour (AID 1224869); further: nearly all actives have a fitted effect of over 50% in size
In short: (§3)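 HEK293 cells premixed with CellTox Green dye were seeded at 600 cells/well and left 5 h at 37 C/5% CO2 before pin transfer of 23 nL compound in DMSO. Fluorescence from dye bound to dead-cell DNA was read during 40 h treatment.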

[8] = qHTS RealTime-Glo MT Cell Viability Assay in HepG2 cells - 40 hour (AID 1224870); further: nearly all actives have a fitted effect of over 50% in size
In short: (§4)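 Real-time viability: cells seeded at 600 per well together with NanoLuc and cell-permeant prosubstrate, compounds added after 5 h incubation. Luminescence tracked at 0, 8, 16, 24, 32 and 40 h of exposure.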

[9] = qHTS RealTime-Glo MT Cell Viability Assay in HEK293 cells - 16 hour (AID 1224872)
In short: as §2

[10] = qHTS RealTime-Glo MT Cell Viability Assay in HepG2 cells - 8 hour (AID 1224873); further: nearly all actives have a fitted effect of over 55% in size
In short: as §4

[11] = qHTS RealTime-Glo MT Cell Viability Assay in HEK293 cells - 40 hour (AID 1224874); settings: RealTime-Glo luminescence; max response: active compounds read low; further: nearly all actives have a fitted effect of over 50% in size
In short: (§5)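 HEK293 cells mixed with RealTime-Glo reagents (NanoLuc plus cell-permeant prosubstrate) at 600 cells/well, preincubated 5 h at 37 C/5% CO2, then given 23 nL compound in DMSO. Nonlytic luminescence from viable cells was read at 0, 8, 16, 24, 32 and 40 h.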

[12] = A CellTox Green Cytotoxicity Assay to monitor cytotoxicity in HEK293 cells - 24 hour (AID 1224875); further: series mostly up to about 77 µM; nearly all actives have a fitted effect of over 45% in size
In short: as §3

[13] = A CellTox Green Cytotoxicity Assay to monitor cytotoxicity in HepG2 cells - 16 hour (AID 1224876); further: nearly all actives have a fitted effect of over 45% in size
In short: (§6)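 HepG2 cells were seeded together with the CellTox Green dye at 600 cells/well, left 5 h at 37 C/5% CO2, then given compounds in DMSO. Fluorescence from dye bound to dead-cell DNA was read repeatedly over 40 h of treatment at 37 C.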

[14] = qHTS RealTime-Glo MT Cell Viability Assay in HepG2 cells - 32 hour (AID 1224877); further: nearly all actives have a fitted effect of over 55% in size
In short: as §1

[15] = A CellTox Green Cytotoxicity Assay to monitor cytotoxicity in HepG2 cells - 24 hour (AID 1224878); further: nearly all actives have a fitted effect of over 45% in size
In short: as §6

[16] = A CellTox Green Cytotoxicity Assay to monitor cytotoxicity in HepG2 cells - 40 hour (AID 1224879); further: nearly all actives have a fitted effect of over 40% in size
In short: as §6

[17] = qHTS RealTime-Glo MT Cell Viability Assay in HEK293 cells - 0 hour (AID 1224880); further: top concentration of the series differs between compounds; nearly all actives have a fitted effect of over 45% in size
In short: as §5

[18] = A CellTox Green Cytotoxicity Assay to monitor cytotoxicity in HEK293 cells - 40 hour (AID 1224871); further: nearly all actives have a fitted effect of over 45% in size
In short: as §3
On the % scale 0 is the no-effect control and ±100 the full control effect.

CCCCCCCCCOS(=O)(=O)O
inactive: Potency [1] | Potency [2] | Potency [3] | Potency [4] | Potency [5] | Potency [6] | Potency [7] | Potency [8] | Potency [9] | Potency [10] | max response [11] 4.38% | Potency [12] | Potency [13] | Potency [14] | Potency [15] | Potency [16] | Potency [17]

COc1ccc2cccc(CCNC(C)=O)c2c1
inactive: Potency [1] | Potency [2] | Potency [3] | Potency [4] | Potency [5] | Potency [6] | Potency [8] | Potency [18] | Potency [9] | max response [11] -8.88% | Potency [12] | Potency [14] | Potency [17]

CC/C=C\CCOC(=O)CC
inactive: Potency [1] | Potency [2] | Potency [3] | Potency [4] | Potency [5] | Potency [7] | Potency [8] | Potency [18] | Potency [9] | Potency [10] | max response [11] 0.388% | Potency [12] | Potency [13] | Potency [14] | Potency [15] | Potency [16] | Potency [17]

C=CC1CC2C=CC1C2 (stereo unspecified)
inactive: Potency [1] | Potency [2] | Potency [3] | Potency [4] | Potency [5] | Potency [6] | Potency [7] | Potency [8] | Potency [18] | Potency [9] | Potency [10] | max response [11] 2.72% | Potency [12] | Potency [14] | Potency [16] | Potency [17]

COCC(C)OC(C)=O (stereo unspecified)
inactive: Potency [1] | Potency [2] | Potency [3] | Potency [4] | Potency [5] | Potency [7] | Potency [8] | Potency [18] | Potency [9] | Potency [10] | max response [11] 8.38% | Potency [12] | Potency [13] | Potency [14] | Potency [15] | Potency [16] | Potency [17]

Cc1cc(C(=O)O)ccc1[N+](=O)[O-]
inactive: Potency [1] | Potency [2] | Potency [3] | Potency [4] | Potency [5] | Potency [6] | Potency [7] | Potency [8] | Potency [18] | Potency [9] | Potency [10] | max response [11] 9.13% | Potency [12] | Potency [13] | Potency [15] | Potency [16] | Potency [17]

CCCCCCCN
inactive: Potency [1] | Potency [2] | Potency [3] | Potency [4] | Potency [5] | Potency [6] | Potency [7] | Potency [8] | Potency [18] | Potency [9] | max response [11] -2.68% | Potency [12] | Potency [13] | Potency [14] | Potency [15] | Potency [16] | Potency [17]

O=C(O)c1ccccc1Cl
inactive: Potency [1] | Potency [2] | Potency [3] | Potency [4] | Potency [5] | Potency [7] | Potency [8] | Potency [18] | Potency [9] | Potency [10] | max response [11] -1.6% | Potency [12] | Potency [13] | Potency [14] | Potency [15] | Potency [16] | Potency [17]

CC(CC=O)c1ccccc1 (stereo unspecified)
inactive: Potency [1] | Potency [2] | Potency [3] | Potency [4] | Potency [5] | Potency [6] | Potency [7] | Potency [8] | Potency [18] | Potency [9] | max response [11] 0.684% | Potency [12] | Potency [13] | Potency [14] | Potency [16] | Potency [17]

OCCNCc1ccccc1
inactive: Potency [1] | Potency [2] | Potency [3] | Potency [4] | Potency [5] | Potency [6] | Potency [7] | Potency [8] | Potency [18] | Potency [9] | Potency [10] | max response [11] -10.3% | Potency [12] | Potency [13] | Potency [15] | Potency [16] | Potency [17]

C=C1[C@H]2CC[C@@H]3[C@H]2C(C)(C)CCC[C@]13C
inactive: Potency [1] | Potency [2] | Potency [3] | Potency [4] | Potency [5] | Potency [6] | Potency [7] | Potency [8] | Potency [9] | max response [11] -2.59% | Potency [12] | Potency [13] | Potency [14] | Potency [15] | Potency [16] | Potency [17]

O=C1OC(=O)C2C3C=CC(C3)C12 (stereo unspecified)
inactive: Potency [1] | Potency [2] | Potency [3] | Potency [4] | Potency [6] | Potency [7] | Potency [8] | Potency [18] | Potency [9] | Potency [10] | max response [11] 12.9% | Potency [12] | Potency [13] | Potency [14] | Potency [15] | Potency [16] | Potency [17]

CC(C)(CO)[N+](=O)[O-]
inactive: Potency [1] | Potency [2] | Potency [3] | Potency [4] | Potency [5] | Potency [6] | Potency [7] | Potency [8] | Potency [18] | Potency [9] | Potency [10] | max response [11] 3.49% | Potency [12] | Potency [13] | Potency [14] | Potency [15] | Potency [16] | Potency [17]

OCCN1CCN(CCCN2c3ccccc3C=Cc3ccccc32)CC1
inactive: Potency [1] | Potency [2] | Potency [3] | Potency [4] | Potency [5] | Potency [6] | Potency [7] | Potency [8] | Potency [18] | Potency [9] | Potency [10] | Potency [12] | Potency [13] | Potency [14] | Potency [15] | Potency [16] | Potency [17]

S=C([S-])NCCNC(=S)[S-].[Mn+2]
inactive: Potency [1] | Potency [2] | Potency [3] | Potency [4] | Potency [5] | Potency [7] | Potency [8] | Potency [18] | Potency [12] | Potency [13] | Potency [14] | Potency [15] | Potency [16] | Potency [17]
